Assay results as given in the supplement of paper PMC12067093, “Discovery and optimisation of a covalent ligand for TRIM25 and its application to targeted protein ubiquitination” (Chemical Science, 2025).
Of roughly 21,000 targets only a part is listed; those with the largest changes were picked by preference.

Compound: CC1Cc2ccccc2N1C(=O)C1CCCN(C1)C(=O)CCl (mixture of isomers) [TRIM25 ligand 11 (diastereomer mixture)]
Test: probe-labelled cysteine peptide fold change vs DMSO (competition) (log2 fold change); higher = less target engagement (more negative = stronger competition)
Conditions: THP-1, incubation time: 4 h
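Also: competitive chemoproteomic profiling in live THP-1 cells with an iodoacetamide desthiobiotin (IA-DTB) probe, comparing probe-labelled peptide intensities in compound-treated cells against DMSO-treated controls.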

UniProt Q9Y266, sequence (Q9Y266 whole entry): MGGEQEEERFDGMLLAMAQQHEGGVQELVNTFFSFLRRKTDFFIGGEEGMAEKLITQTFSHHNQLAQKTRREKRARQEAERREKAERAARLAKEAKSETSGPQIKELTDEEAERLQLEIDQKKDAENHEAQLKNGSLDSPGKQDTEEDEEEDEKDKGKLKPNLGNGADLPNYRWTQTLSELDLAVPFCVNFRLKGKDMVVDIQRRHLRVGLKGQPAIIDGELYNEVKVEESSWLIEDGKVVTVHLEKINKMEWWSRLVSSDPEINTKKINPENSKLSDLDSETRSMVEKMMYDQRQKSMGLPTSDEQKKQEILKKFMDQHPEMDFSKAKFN
UniProt Q96P11, sequence (Q96P11 whole entry, looked up): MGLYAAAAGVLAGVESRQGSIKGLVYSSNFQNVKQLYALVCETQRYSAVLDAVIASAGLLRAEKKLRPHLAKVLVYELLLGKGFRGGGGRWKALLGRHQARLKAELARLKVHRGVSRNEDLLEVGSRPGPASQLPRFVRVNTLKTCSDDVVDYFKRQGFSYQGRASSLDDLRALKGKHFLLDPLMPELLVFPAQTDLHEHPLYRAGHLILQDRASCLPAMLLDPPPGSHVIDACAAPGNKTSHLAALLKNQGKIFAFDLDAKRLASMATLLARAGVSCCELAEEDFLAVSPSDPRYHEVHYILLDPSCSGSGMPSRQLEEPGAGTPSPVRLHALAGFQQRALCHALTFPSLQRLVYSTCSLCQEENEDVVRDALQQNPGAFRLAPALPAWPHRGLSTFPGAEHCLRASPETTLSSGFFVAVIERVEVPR
UniProt Q460N5, sequence (Q460N5 whole entry, looked up): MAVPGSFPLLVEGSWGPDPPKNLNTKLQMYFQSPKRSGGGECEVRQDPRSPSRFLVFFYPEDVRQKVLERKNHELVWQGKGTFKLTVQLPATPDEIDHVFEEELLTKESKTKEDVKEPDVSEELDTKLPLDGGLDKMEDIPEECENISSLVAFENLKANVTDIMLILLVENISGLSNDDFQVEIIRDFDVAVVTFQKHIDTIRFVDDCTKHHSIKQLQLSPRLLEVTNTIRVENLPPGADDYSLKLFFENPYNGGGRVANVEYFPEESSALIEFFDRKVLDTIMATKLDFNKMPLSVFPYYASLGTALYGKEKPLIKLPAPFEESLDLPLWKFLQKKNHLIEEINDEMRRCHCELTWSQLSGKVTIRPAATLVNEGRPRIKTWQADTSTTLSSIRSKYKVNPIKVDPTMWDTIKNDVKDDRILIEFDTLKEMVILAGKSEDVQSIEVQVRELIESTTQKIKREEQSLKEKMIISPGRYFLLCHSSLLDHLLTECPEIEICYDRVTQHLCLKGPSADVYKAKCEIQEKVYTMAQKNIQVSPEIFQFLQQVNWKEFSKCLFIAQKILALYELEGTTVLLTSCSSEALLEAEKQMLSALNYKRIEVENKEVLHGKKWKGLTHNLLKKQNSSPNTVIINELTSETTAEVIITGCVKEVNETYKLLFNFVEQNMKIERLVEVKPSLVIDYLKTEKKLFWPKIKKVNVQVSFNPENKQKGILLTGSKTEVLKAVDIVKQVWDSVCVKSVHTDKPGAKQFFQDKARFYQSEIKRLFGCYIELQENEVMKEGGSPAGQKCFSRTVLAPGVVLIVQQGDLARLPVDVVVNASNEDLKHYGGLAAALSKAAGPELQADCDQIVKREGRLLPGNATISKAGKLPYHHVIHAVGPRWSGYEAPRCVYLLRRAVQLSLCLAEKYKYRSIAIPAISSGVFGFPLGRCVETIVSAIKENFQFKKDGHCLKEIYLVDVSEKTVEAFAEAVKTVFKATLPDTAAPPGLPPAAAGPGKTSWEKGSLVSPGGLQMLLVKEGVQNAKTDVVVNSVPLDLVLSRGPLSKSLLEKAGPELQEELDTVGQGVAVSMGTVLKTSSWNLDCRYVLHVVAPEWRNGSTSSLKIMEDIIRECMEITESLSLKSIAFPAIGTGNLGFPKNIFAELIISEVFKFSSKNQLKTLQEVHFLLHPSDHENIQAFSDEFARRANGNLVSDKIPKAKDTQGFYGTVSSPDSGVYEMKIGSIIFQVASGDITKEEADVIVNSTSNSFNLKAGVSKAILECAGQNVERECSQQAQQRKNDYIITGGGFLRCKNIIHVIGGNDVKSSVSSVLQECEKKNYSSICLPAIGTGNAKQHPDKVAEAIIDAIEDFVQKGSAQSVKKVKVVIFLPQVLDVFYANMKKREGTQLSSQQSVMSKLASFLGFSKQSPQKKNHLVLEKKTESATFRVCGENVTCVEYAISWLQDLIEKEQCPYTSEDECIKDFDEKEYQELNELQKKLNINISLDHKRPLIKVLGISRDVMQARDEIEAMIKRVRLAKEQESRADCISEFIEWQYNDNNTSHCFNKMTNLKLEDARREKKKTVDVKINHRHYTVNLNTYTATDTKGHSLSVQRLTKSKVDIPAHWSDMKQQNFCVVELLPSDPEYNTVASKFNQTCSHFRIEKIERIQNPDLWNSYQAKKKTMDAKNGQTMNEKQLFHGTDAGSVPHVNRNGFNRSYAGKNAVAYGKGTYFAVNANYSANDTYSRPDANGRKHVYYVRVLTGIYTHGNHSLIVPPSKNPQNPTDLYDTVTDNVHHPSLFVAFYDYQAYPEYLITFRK
UniProt Q9UBB6, sequence (Q9UBB6 whole entry, looked up): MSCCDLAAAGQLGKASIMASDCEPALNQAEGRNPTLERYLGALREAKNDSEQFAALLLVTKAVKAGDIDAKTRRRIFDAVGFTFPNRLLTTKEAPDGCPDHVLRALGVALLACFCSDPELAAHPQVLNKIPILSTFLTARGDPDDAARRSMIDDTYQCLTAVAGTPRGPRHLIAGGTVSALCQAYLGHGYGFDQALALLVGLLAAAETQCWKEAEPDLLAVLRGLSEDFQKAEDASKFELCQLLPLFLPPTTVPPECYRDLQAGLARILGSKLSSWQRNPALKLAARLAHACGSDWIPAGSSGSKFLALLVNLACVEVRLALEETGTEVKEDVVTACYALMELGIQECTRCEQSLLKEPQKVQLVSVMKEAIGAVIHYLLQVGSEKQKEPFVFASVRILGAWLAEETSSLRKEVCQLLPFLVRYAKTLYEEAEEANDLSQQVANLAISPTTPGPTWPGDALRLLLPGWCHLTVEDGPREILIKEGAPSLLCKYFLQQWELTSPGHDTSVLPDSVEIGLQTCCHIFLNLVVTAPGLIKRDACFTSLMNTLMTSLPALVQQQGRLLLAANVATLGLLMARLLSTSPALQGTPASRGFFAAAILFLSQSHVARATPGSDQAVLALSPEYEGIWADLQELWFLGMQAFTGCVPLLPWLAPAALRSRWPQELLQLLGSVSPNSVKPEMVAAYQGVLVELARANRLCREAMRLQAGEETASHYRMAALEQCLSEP
UniProt P32242, sequence (P32242 whole entry): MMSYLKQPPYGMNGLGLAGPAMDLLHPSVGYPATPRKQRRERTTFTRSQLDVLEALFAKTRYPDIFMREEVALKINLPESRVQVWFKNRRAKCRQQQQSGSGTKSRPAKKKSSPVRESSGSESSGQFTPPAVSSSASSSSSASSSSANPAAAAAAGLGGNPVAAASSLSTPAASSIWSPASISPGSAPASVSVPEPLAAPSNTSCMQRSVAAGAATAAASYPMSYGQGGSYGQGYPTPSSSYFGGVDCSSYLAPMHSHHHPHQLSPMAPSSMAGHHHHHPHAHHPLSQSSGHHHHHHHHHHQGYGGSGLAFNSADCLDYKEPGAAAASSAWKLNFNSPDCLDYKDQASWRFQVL
UniProt Q9Y2J8, sequence (Q9Y2J8 whole entry, looked up): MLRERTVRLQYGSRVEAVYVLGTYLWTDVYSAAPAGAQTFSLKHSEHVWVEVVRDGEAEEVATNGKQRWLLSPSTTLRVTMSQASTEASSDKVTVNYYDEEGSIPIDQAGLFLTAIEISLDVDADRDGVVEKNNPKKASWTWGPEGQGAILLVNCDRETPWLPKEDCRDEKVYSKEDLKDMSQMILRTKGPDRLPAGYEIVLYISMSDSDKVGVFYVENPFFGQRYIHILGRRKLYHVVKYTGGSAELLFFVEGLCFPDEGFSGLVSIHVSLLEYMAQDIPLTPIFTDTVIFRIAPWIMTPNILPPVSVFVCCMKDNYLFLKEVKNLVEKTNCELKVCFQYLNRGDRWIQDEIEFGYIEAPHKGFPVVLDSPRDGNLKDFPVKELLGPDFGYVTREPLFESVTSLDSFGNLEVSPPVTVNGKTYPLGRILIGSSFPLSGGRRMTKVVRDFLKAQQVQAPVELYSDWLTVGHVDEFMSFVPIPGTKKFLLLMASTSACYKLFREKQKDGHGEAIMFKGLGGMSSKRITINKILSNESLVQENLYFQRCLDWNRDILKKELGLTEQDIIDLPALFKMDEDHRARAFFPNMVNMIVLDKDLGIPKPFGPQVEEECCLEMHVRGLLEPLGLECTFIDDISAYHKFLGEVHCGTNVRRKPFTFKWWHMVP
UniProt Q9NVZ3, sequence (Q9NVZ3 whole entry): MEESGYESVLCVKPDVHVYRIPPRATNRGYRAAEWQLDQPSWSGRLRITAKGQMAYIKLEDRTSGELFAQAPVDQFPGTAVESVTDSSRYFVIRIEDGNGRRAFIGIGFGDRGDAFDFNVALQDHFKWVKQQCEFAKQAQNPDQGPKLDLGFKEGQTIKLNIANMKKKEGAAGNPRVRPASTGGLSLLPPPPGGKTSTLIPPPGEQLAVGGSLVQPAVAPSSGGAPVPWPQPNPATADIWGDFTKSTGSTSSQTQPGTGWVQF
UniProt O95848, sequence (O95848 whole entry, looked up): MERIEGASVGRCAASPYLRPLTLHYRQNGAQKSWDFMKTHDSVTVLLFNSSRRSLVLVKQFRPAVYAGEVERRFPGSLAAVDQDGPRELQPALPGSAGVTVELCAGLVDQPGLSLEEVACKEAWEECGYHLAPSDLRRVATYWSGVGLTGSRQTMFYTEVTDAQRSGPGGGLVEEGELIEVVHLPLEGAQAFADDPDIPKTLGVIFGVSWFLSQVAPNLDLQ

Row | Target | probe-labelled cysteine peptide fold change (10 µM) | probe-labelled cysteine peptide fold change (50 µM)
1 | NECAP2_Q9NVZ3_11_MEESGYESVLCVKPDVHVYR (UniProt Q9NVZ3) | -0.174 | -0.048
2 | NUDC_Q9Y266_188_WTQTLSELDLAVPFCVNFR (UniProt Q9Y266) | -0.0574 | 0.00376
3 | PDCD4_Q53EL6_288_GTVDCVQAR (UniProt Q53EL6) | 0.164 | 0.233
4 | P3H1_Q32P28_123_CLGPPAAHSLSEEMELEFR (UniProt Q32P28) | 0.411 | 0.646
5 | NVL_O15381_460_LPQAFDFCHLAHLTPGFVGADLMALCR (UniProt O15381) | -0.219 | -0.00784
6 | PCID2_Q5JVF3_25_DGASCAELVSFK (UniProt Q5JVF3) | -0.115 | -0.0805
7 | NEDD4_P46934-4_4_ATCAVEVFGLLEDEENSR (UniProt P46934) | -0.669 | -0.509
8 | NUP93_Q8N1F7_328_CGDLLAASQVVNR (UniProt Q8N1F7) | 0.0268 | 0.221
9 | NCDN_Q9UBB6-2_5_ASDCEPALNQAEGR (UniProt Q9UBB6) | 0.0744 | -0.297
10 | NSUN5_Q96P11_278+279_AGVSCCELAEEDFLAVSPSDPR (UniProt Q96P11) | 0.234 | -0.117
11 | PARP14_Q460N5_1274_ECSQQAQQR (UniProt Q460N5) | 0.0962 | -0.0412
12 | PADI2_Q9Y2J8_629_GLLEPLGLECTFIDDISAYHK (UniProt Q9Y2J8) | 0.0551 | 0.0618
13 | NUDT14_O95848_12_CAASPYLRPLTLHYR (UniProt O95848) | -0.125 | 0.0208
14 | OTX1_P32242_340_LNFNSPDCLDYK (UniProt P32242) | 0.161 | -0.0204
